# Source: PubChem (several laboratories)
# TRPM1 prom inh: inhibitors of MITF-dependent TRPM1 promoter reporter, primary screen, cell-based, SK-MEL-5, single point, luciferase | SK-MEL-5 TRPM1 promoter luciferase, 24 h | inhibition, % at 12.5 µM | hit rate 0.83% among 330,000 | AID 488899, 2010;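 active means mean inhibition across replicates of 60% or more, whatever share of single replicates reaches that level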
# Peg3 promoter: Peg3 promoter-driven luciferase inhibitors, primary screen, cell-based, HeLa, luciferase luminescence. hit rate 1.7% among 360,000. HeLa PEG-Prom luciferase reporter, overnight. inhibition, % at 20 µM. AID 588405, 2011;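 active means inhibition of at least 50% at 20 µM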
# HIF-2a block: HIF-2a reporter inhibitors, primary screen, luminescence, 786-0 RCC cells; 786-0 RCC cells HIF-2a reporter, luciferase luminescence, overnight; inhibition, % at 18.8 µM; hit rate 0.72% among 360,000; AID 624352, 2012;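 active means inhibition of the luminescence signal of 40% or more relative to plate controls, in a single-dose primary screen at 18.75 µM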
# KKLEB cytotox: cytotoxicity in KKLEB CF airway cells, primary screen, cytotoxicity control for CF NF-kB inhibitor project, cell-based, uHTS, fluorescence assay plates | KKLEB CF airway cells viability, ATPlite luminescence, overnight; stronger effect = lower value; cells stimulated with P. aeruginosa culture filtrate | activity change (cytotoxicity), % at 5 µM | hit rate 0.36% among 360,000;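 active means corrected activity change at or below -50% at 5 µM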
# CF NFkB block: inhibitors of PAF-induced NF-kB signaling, primary screen, cell-based, GFP fluorescence, uHTS; hit rate 0.86% among 360,000; inhibition, % at 5 µM; KKLEB NF-kB-GFP reporter, GFP fluorescence overnight;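 active means at least 50% inhibition at 5 µM, scaled per plate between neutral and stimulator controls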;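 further: PAF is a Pseudomonas aeruginosa culture filtrate used as stimulus; plate controls were PAF-stimulated DMSO wells for no effect and unstimulated DMSO wells for full effect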
# ABHD5-PLIN5 inh: ABHD5-PLIN5 interaction inhibitors, primary screen, cell lysate, split luciferase complementation, luminescence; hit rate 0.78% among 360,000; inhibition, % at 4 µM; AID 602281, 2012; Perilipin-5 (Homo sapiens) + 1-acylglycerol-3-phosphate O-acyltransferase ABHD5 (Homo …; Split G. princeps luciferase complementation, 4 h;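 active means inhibition above the mean inhibition across every tested compound plus 3 SD, cut at about 22% in these data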;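 further: 0% = DMSO only wells and the 100% control is not disclosed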
# Numbers without * were called inactive; · = no result given. This is a sample that favours compounds with a hit; in the whole collection about 3.1% have one here.
SMILES,TRPM1 prom inh,Peg3 promoter,HIF-2a block,KKLEB cytotox,CF NFkB block,ABHD5-PLIN5 inh
C[C@@H]1CN([C@H](C)CO)C(=O)c2c(c3ccccc3n2C)-c2ccccc2CO[C@H]1CN(C)Cc1ccc(-c2ccccc2)cc1,·,83*,-15,0,4,-9
COc1cc(NC(=O)c2ccccc2Cl)ccc1NC(=O)c1cccs1,-73,-274,-269,4,-12,-3
CN(C)CCCn1c(=O)n(CCc2ccccc2)c(=O)c2c3c(sc21)CCCCC3,53,101*,-48,-11,22,0
CCOC(CNCc1cc(C)c2[nH]c3ccccc3c2c1C)OCC,13,74*,22,-19,20,2
CC(=O)Nc1cccc(NC(=O)c2cc(-c3ccccn3)nc3ccc(Cl)cc23)c1,13,7,11,-1,-11,5
c1ccn(-c2ncnc3sc4c(c23)CCCC4)c1,-11,14,21,-12,20,-3
Cc1ccccc1Nc1cc2ccccc2c(=O)[nH]1,69*,-16,-7,-7,26,-18
C=CCN(C(=O)c1csnn1)C(C(=O)NC1CCCCC1)c1ccc(F)cc1 (centres undefined),·,7,10,-2,-7,4
CC1=CN2C(=N)/C(=C/c3ccc([N+](=O)[O-])o3)C(=O)N=C2S1,89*,107*,67*,-49,51*,6
COc1cccc(/C=C2\SC(=S)N(CCCC(=O)N3CCCCC3CCO)C2=O)c1 (centres undefined),29,64*,69*,-4,7,6
O=C(CSc1nnc(-c2ccc(O)cc2)n1-c1ccccc1)CC(=O)Nc1ccccc1,-7,-20,-41,16,-28,3
COCCCn1c(C)nnc1-c1cnn(-c2ccccc2)c1N,4,-19,-2,9,11,-5
O=C(O)c1cccc(N/N=C/c2cccnc2)c1,36,58*,-21,19,-8,2
Cc1cc(NC(=O)COC(=O)COc2ccc(Cl)c(C)c2)no1,·,-14,-2,-1,-8,2
N#Cc1ccc(OCC(=O)N/N=C2/CC(c3ccccc3)Oc3ccccc32)cc1 (centres undefined),8,8,23,-20,9,-3
COc1cc(O)cc(O)c1C(=O)/C=C/c1ccccc1,19,24,26,-12,52*,12
O=Nc1c(O)n(Cc2cccc(C(F)(F)F)c2)c2ccccc12,2,38,28,-16,51*,-2
O=C(Nc1ccc2c(c1)oc1ccccc12)c1cccnc1,-103,-304,-230,6,-18,6
O=C(NCCc1ccccc1)Nc1ccc2c(c1)OCO2,-29,-218,-202,13,-10,-1
CCc1cccc(C)c1NC(=S)NCCc1c(C)[nH]c2ccc(C)cc12,17,51*,16,8,-13,-14
COc1cccc(/C=N/Nc2nc(C)cc(=O)[nH]2)c1OC,-10,-70,-90,10,-10,-6
COCCCn1c(C(=O)Nc2ccc3c(c2)OCO3)cc2c(=O)n3cccc(C)c3nc21,·,60*,-14,-17,28,0
COCCC(=O)N1CCC(Oc2ccc(C(=O)N(C)C3CCCCC3)cc2)CC1,-9,-10,-30,-1,11,1
COc1ccc(/C=C2\SC(=S)N(CCCC(=O)N3CCOCC3)C2=O)cc1,26,-15,68*,-6,0,-2
CN1C(=O)c2ccc(NC(=O)CCS(=O)(=O)c3ccccc3)cc2C1=O,1,3,-4,-5,15,0
Cc1ccc(C(=O)CC(=O)c2ccccc2C)c(O)c1,11,-56,-87,9,-14,2
O=C(NC1CCS(=O)(=O)C1)c1cccc(Br)c1 (centres undefined),0,4,1,-3,18,-2
Cc1ccc(OCC(=O)Nc2ccccc2C(N)=O)cc1,-71,-220,-249,1,-15,2
